SMN2 splice up = qHTS Assay for Enhancers of SMN2 Splice Variant Expression; 210,000 tested, 2.8% active; HEK293 SMN2-luciferase splicing reporter, luminescence, 30-36 h; Potency, µM (titrated, usually from 46.1 µM), for inactives: at the highest dose activity change, positive = activation, usual class: activators; also: % of control where 0% means no effect; nearly all actives have a fitted effect of over 55% in size
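HEK293 cells carry an SMN2 […]–luciferase reporter in which exon 7 inclusion puts luciferase in frame. Cells were plated 10-12 h before compound addition, then incubated 30-36 h at 37C. ONE-Glo luminescence was read; sodium butyrate at 4.5 mM final served as control.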
NPC1 promoter act = qHTS Assay for NPC1 Promoter Activators; Huh7 NPC1 promoter luciferase reporter, 24 h; Potency, µM (highest dose often 9.22 µM), for inactives: at the top dose activation, actives largely listed as activators; 320,000 tested, 2.4% active; AID 485313, 2010; also: % of control where 0% means no effect; nearly all actives have a fitted effect of over 60% in size
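NPC1 promoter–luciferase Huh7 cells; 24 h compound; luminescence.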
FLuc counter = qHTS profiling assay for firefly luciferase inhibitor/activator using purifed enzyme and Km concentrations of substrates (counterscreen for miR-21 project); Luciferin 4-monooxygenase (Photinus pyralis), P08659; purified FLuc, Km substrates, luminescence inhibition; Potency, µM (highest dose often 57.5 µM), for inactives: at the highest dose activity change, negative = inhibition, actives largely listed as inhibitors; 360,000 tested, 6.9% active; AID 588342, 2011;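 also: plate controls were vehicle for no effect and reference inhibitor for full effect; nearly all actives have a fitted effect of over 55% in size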
Target sequence (P08659 whole entry, looked up): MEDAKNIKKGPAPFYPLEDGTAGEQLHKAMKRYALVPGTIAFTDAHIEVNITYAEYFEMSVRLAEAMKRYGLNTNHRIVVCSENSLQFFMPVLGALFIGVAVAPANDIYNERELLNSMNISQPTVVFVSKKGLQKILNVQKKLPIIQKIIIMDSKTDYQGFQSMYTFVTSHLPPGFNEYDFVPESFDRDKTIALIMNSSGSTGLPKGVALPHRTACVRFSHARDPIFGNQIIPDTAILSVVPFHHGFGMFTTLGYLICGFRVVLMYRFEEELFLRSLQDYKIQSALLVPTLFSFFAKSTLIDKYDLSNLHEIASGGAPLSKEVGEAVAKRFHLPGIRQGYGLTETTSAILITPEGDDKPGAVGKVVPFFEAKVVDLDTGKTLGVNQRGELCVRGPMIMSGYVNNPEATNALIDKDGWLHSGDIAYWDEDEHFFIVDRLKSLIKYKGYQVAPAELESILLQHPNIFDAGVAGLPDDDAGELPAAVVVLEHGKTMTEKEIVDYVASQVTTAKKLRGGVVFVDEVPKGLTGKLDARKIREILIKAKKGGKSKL
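Purified P. pyralis luciferase, 10 nM final, with Km-level 10 uM D-luciferin and 10 uM ATP in 50 mM Tris acetate pH 7.5, 10 mM Mg acetate, 0.01% Tween-20, 0.05% BSA; 6-point qHTS titration about 60 µM downward; luminescence read.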
Rab9 promoter act = qHTS Assay for Rab9 Promoter Activators; Huh7 Rab9 promoter-luciferase reporter, luminescence, 24 h; Potency, µM (titrated, usually from 9.22 µM), without a hit: at the highest dose activation, negative = inhibition, hits mostly activators; 320,000 tested, 2.8% active; AID 485297, 2010; also: % of control where 0% means no effect; nearly all actives have a fitted effect of over 60% in size
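Rab9 promoter-driven luciferase in stably transfected Huh7 cells; 1500 cells/well rested 2 h, exposed to compound in DMSO for 24 h at 37 °C, 5% CO2. Luminescence read 10 min after adding luciferase reagent at ambient temperature.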
ELG1 repair inh = qHTS screen for small molecules that inhibit ELG1-dependent DNA repair in human embryonic kidney (HEK293T) cells expressing luciferase-tagged ELG1; HEK293T ELG1-luciferase reporter, luminescence, 16 h; DNA damage induced by 5-fluorouridine; 330,000 tested, 2.3% active; Potency, µM (doses to about 46.1 µM), without a hit: at the highest dose activity change, negative = inhibition, actives largely listed as inhibitors; also: % is scaled to controls: 0 for no effect and ±100 for the full control effect; nearly all actives have a fitted effect of over 55% in size
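Step one: seed 2,000 cells per well. Step two: pin-transfer compound or DMSO alongside 5-fluorouridine. Step three: incubate 16 hr, 37 °C, 5% CO2. Step four: add ONE-Glo, wait 30 min, read luminescence.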
ELG1 genotox = qHTS screen for small molecules that induce genotoxicity in human embryonic kidney (HEK293T) cells expressing luciferase-tagged ELG1. Potency, µM (top dose mostly 46 µM), inactives show top-dose activity change, positive = activation, actives largely listed as activators. HEK293T ELG1-luciferase reporter, luminescence, 16 h. 330,000 tested, 1.3% active. AID 504466, 2011; also: % of control where 0% means no effect; nearly all actives have a fitted effect of over 60% in size
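Step 1: seed 2,000 HEK293T ELG1-luciferase cells per well. Step 2: add compound or DMSO, incubate 16 hr at 37 °C. Step 3: ONE-Glo, 30 min at room temperature, read luminescence.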
Numbers without * were called inactive; ? = inconclusive; · = no result given; [ ] = another dose, or the depositor's remark. The list is not random: actives were taken first. Their share in the collection is about 9.4%. Calls follow the shape of the dose curve; as a rule, active = well fitted curve in the direction sought with a large enough effect; inconclusive = small, poorly fitted or top-dose-only effect, or another doubt; inactive = no such curve, though single readings can be large; an effect the other way counts as inactive or inconclusive. Potency is read from the fitted curve at half-maximal effect.

SMILES	SMN2 splice up	NPC1 promoter act	FLuc counter	Rab9 promoter act	ELG1 repair inh	ELG1 genotox
Cc1ccc(NC(=S)NCC(C)C)cc1	?	10.8%	19µM*	14.3%	?	14.3%
CCN(CC)C(=O)c1sc2c(c1C)c(=O)n(-c1ccccc1)c(=O)n2CC(=O)N(CC)c1cccc(C)c1	·	·	2.7%	·	·	·
Cn1ncc(S(=O)(=O)Cc2ccccc2)c(Br)c1=O	·	-15.1%[46.1 µM]	·	-3.3%[46.1 µM]	·	·
CCOC(=O)c1ccc(NC(=O)c2cc(=O)c3ccc(C)c(C)c3o2)cc1	0.9%	·	-4.5%	·	·	·
CCOC(=O)C1CCCN(C(=O)c2cc3c(-c4cccc(OC)c4)nn(C)c3s2)C1 (stereo not given)	6.3%	-10.1%	3.1%	-10.3%	11.6µM*	-26.8%
O=C(Nc1ccc(OC(F)(F)F)cc1)C1CCN(S(=O)(=O)c2ccc3[nH]c(=O)ccc3c2)CC1	·	·	0.9%	·	·	·
CCCCC/C=C\C/C=C\CCCCCCCC(=O)NCC(=O)O	5.5%	·	·	·	·	·
Cc1ccc(C(=O)CSc2n[nH]c(C)n2)cc1	6.2%	13.1%	?	13.4%	?	?
CCCc1cc(=O)n2[nH]c(-c3ccc(C)cc3)cc2n1	12.6µM*	3.98µM*	9.53µM*	3.98µM*	?	?
COc1ccc(NC(=O)NNC(=O)c2cc(C3CC3)nc3ccccc23)c(OC)c1	·	0.2%	-3.8%	9.0%	13µM*	-10.1%
COc1ccc2oc(=N)c(C(=O)Nc3ccccc3)cc2c1	12.6µM*	?	0.953µM*	3.16µM*	?	?
COc1ccc(NC(=O)c2cc(-c3ccccn3)nc3ccccc23)c(OC)c1	·	·	·	·	8.2µM*	-7.9%
CC(=O)Nc1cccc(N=NN2CCCCC2)c1	0.4%	7.3%	16.9µM*	14.2%	?	9.0%
CCOC(=O)c1c(C)[nH]c(C(=O)COC(=O)c2oc3ccccc3c2C)c1C	-9.9%	3.9%	2.0%	-2.2%	3.8%	2.9%
O=C(CSc1ccccc1)NC1=NCCS1	·	1.2%	13.5µM*	-2.8%	-8.9%	0.9%
CCOc1ccc(NC(=O)C2CCCN(S(=O)(=O)c3ccc(Br)s3)C2)cc1 (stereo not given)	12.7%	·	-0.9%	·	·	·
CC(C)(C)C(=O)Nc1ccc(NC(=O)C(C)(C)C)cc1	·	11.4%	-9.7%	24.4%	?	6.9%
O=C(O)c1ccc(/C=N/Nc2cccc(C(F)(F)F)c2)cc1	10µM*	2.82µM*	21.3µM*	2.51µM*	?	?
COc1ccc2sc(N(Cc3cccnc3)C(=O)c3cccs3)nc2c1	·	·	-14.6%	·	·	·
Cc1ccccc1C(=O)Nc1cccc(C(=O)Nc2ccccc2C(=O)O)c1	·	-1.5%	26.9µM*	-2.9%	-18.3%	-2.9%
CCc1ccc(Nc2nnc(-n3nc(C)cc3C)c3ccccc23)cc1	42.1%	·	?	·	·	·
Cc1ccc(-c2ccc(SCC(=O)N3CCCc4ccccc43)nn2)cc1	17.4%	7.4%	8.49µM*	7.8%	?	2.6%
COCCCn1c(=S)[nH]c2sc3c(c2c1=O)CCCS3	-28.0%	19.5%	10.7µM*	11.3%	-2.9%	-6.6%
CCCCOc1ccccc1NC(=O)CC1Sc2ccccc2NC1=O (stereo not given)	-3.1%	·	0.1%	·	·	·
COc1ccc(Nc2nc(-c3ccccc3F)nc3ccccc23)cc1OC	·	-3.5%	26.9µM*	0.3%	23.1µM*	-9.9%
CCOC(=O)c1c(NC(=O)C2=C(C)NC(=S)NC2c2ccc(F)cc2)sc(C)c1C (stereo not given)	-12.6%	-5.8%	4.2%	-3.9%	7.31µM*	-10.0%
COc1cccc(N2CCN(c3c(C#N)c(C(F)(F)F)nn3C)CC2)c1	-65.1%	1.1%	3.5%	-2.1%	14.6µM*	-16.5%
Cc1cccc(NC(=O)Cn2c(=O)n(CC3CCC(C(=O)NCCc4ccccc4)CC3)c(=O)c3ccccc32)c1 (stereo not given)	2.2%	·	4.1%	·	·	·
